The text below walks through data of the supplement of paper PMC11417369.

± gives the standard deviation of the averaged measurements. Whole data set: some 25,000 sequences, median “ln(normalized median fluorescence intensity)” near 7.9, cut for the highest 2% near 11. For the sample, the highest values were picked, then their nearest neighbours and some sequences at random.

In this test the test system is PfAP2-I AP2 domain 3 (GST-tagged). Description: gcPBM binding intensity (ln(normalized median fluorescence intensity)); higher = stronger DNA binding. The procedure, abridged: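 In this array assay, P. falciparum DNA-binding domains with a GST tag, expressed in E. coli, were applied for 1 h to primer-extended double-stranded 36-bp intergenic genomic probes and negative controls on an Agilent 4 × 180k array. Bound protein was visualised with Alexa488 anti-GST antibody at 488 nm. Binding intensity is the highest Masliner-normalised natural-log median intensity across replicate spots of either probe orientation.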
Take “TTTATTTTAACTTGTTCACACATTTGAATAAATAAA [CACACA_site5064]”: the “gcPBM binding intensity (ln)” value is 7.71 ± 0.33. Regarding “GGGAATATAAGTACACGATAATATGTGATAAGGTCT [CACACA_negctrl_site1502]”, the “gcPBM binding intensity (ln)” value came to 8.28 ± 0.86. Under “TATATTCAAAATGGTACACACAATATTTAATTGTGC [CACACA_site2631]” stands 7.68 ± 0.34; under “TTATATTAATTTTGTTGTACTATTTGTGCATTAAAT [XGTACX_site4790]”, 11.1 ± 0.78; under TAATAATTTTATAAAGTGCATAAAAATAAAAATTTT, 10.6 ± 0.36. Consider “AAATTATTATCGTTAATATGTATATATGTGCCAAGT [TGCATGCA_negctrl_site557]”, for which the “gcPBM binding intensity (ln)” value was found to be 8.06 ± 0.44. For the sequence “TTTATTTTTAACAGTGCACACATAACTTAATTATAT [CACACA_site8681]”, the “gcPBM binding intensity (ln)” value was 10.69 ± 0.071.

TTTTGTTTTTGTAGAGTGCATAAAGAAGATATGTAT: the “gcPBM binding intensity (ln)” value worked out at 11.1 ± 0.86.

In the case of “TATATATATAAATACACACACACCGTCCGTGTTAAA [CACACA_site5623]”, the “gcPBM binding intensity (ln)” value was 8.54 ± 0.53.

For “AAAAATAAAGGGTGTGCACACAAAAATATATATATA [CACACA_site1727]”, the “gcPBM binding intensity (ln)” value is 9.8 ± 0.14. Then “TATTTATATGTATATACATGCACATATATATGAAAC [TGCATGCA_site1005]”, with 8.35 ± 0.57. As to “CTATGCATTTATAGTGCATGTAAAATATAAGATAAT [TGCATGCA_site71]”, the “gcPBM binding intensity (ln)” value is 9.86 ± 0.085. Take “AATATTTATAAATTTACACACACACCGGTGAACATA [CACACA_site8579]”: the “gcPBM binding intensity (ln)” value is 7.79 ± 0.57.

In the case of “TTTAAATATAATTGGAGTACTTATAATATATATATA [XGTACX_site7247]”, the “gcPBM binding intensity (ln)” value turned out to be 8.97 ± 0.12. As to “TTATATCAAGGGAATGCATGCATATCGTTTTGTATT [TGCATGCA_site327]”, the “gcPBM binding intensity (ln)” value was 7.68 ± 0.88. As to “TATATATATATATATTGTACACATTGTGTTTAAATA [XGTACX_site5104]”, the “gcPBM binding intensity (ln)” value was 9.43 ± 0.44. As to TAGTGATATAATTATGTGCACTTAATACAGGTCGAT, the “gcPBM binding intensity (ln)” value came to 10.9 ± 0.3. In the case of ATATTTTATATATTTGTGCACAATATTATAATATAT, the “gcPBM binding intensity (ln)” value is 11.04 ± 0.049. With TTTAATTATTAAATGGTGCACTTGAAATATAAAAAT, the “gcPBM binding intensity (ln)” value is 11 ± 0.45.

Turning to AAAATTATTTAGTAAGTGCAAAAAAAAAAAAAAAAA, the “gcPBM binding intensity (ln)” value amounted to 10.1 ± 0.23. “TATGTGTGACAAAATTGTACGGTCTCTTTATTTTGT [XGTACX_site2679]”: the “gcPBM binding intensity (ln)” value came out at 7.72 ± 0.54.

For the sequence TATAAGTAGATAAGGGTGCACAATATAAATATATAG, the “gcPBM binding intensity (ln)” value amounted to 11.55 ± 0.021. For the sequence “AACATTTATATAAAAGAACACACATATAAAATATTA [CACACA_site9199]”, the “gcPBM binding intensity (ln)” value amounted to 7.62 ± 0.61.

On to “TTTTTCCTATTTTTAGTGCACATATAAATAAATAAA [GTGCAC_site9821]”, for which the “gcPBM binding intensity (ln)” value was 11.6 ± 0.23. Take ACGCAATATTAACAAGTGCATTATAACACATAACAT: the “gcPBM binding intensity (ln)” value stood at 11.3 ± 0.61. Turning to “TGTTTTTCATAGTGCACACATAACCAAAAATAGTAT [CACACA_site3150]”, the “gcPBM binding intensity (ln)” value amounted to 11.5 ± 0.67. Take “GCACAAATATATATATATATATATATATATATATAT [GTGCAC_negctrl_site661]”: the “gcPBM binding intensity (ln)” value was determined as 9.07 ± 0.54. Turning to ATTATTATTAATCTTGTGCACATATATTTTAATTAG, the “gcPBM binding intensity (ln)” value is 10.6 ± 0.23. Then “TGTATATATTTGTGCACACCAAAGTTTGATTTTATT [CACACA_site1860]”, with 10.9 ± 0.099. Then “ATGAAATATGCACAGTGTACTTTTATGAGGAACATA [XGTACX_site426]”, with 9.045 ± 0.064; and AAAAAAAAGTTGTAAGTGCATGTATATAATAATATT, with 8.42 ± 0.54. As to ATATTATTATATATAGTGCATATTATTATTTTTATT, the “gcPBM binding intensity (ln)” value turned out to be 10.2 ± 0.42. TTTTTGTTATTATGTGTGCACATATATATATATATA: the “gcPBM binding intensity (ln)” value worked out at 10.3 ± 0.31. Then TGTTTTATTTAGAAGGTGCACATTAATATTAAATAA, with 11.3 ± 0.45; and CGTTGGTATTAAAAGGTGCAATGAAATAATATATTA, with 10.8 ± 0.63; and TATATTATATATATACTGCACTGTTTTACAAAATTA, with 10.8 ± 0.57. Consider “TTACAAGTAAAAGGTACACACATTATATATACAAAT [CACACA_site8290]”, for which the “gcPBM binding intensity (ln)” value stood at 7.97 ± 0.55.

Take “TTTGTGTATATATAATGTACATTATATTTTTATTAT [XGTACX_site6506]”: the “gcPBM binding intensity (ln)” value amounted to 8.13 ± 0.45. Under “TAATGGTGTTCATGTGGTACACTTTATAAATTGGCA [XGTACX_site729]” stands 7.9 ± 0.47. For “ATTAAATTAAAATAATGTACTTAATACTTTTGCTTA [XGTACX_site8404]”, the “gcPBM binding intensity (ln)” value was 7.39 ± 0.39. “ATATATATATATAATGCACACATTATGAATTATGTA [CACACA_site3384]”: the “gcPBM binding intensity (ln)” value came to 11.3 ± 0.26. Under “TATATACTCATGCGCACACACAAGTGGGAAATTTGG [CACACA_site5056]” stands 8.35 ± 0.6; under “TATTGTATATAATAAACACACAATATTAAAAATATA [CACACA_site1057]”, 7.4 ± 0.52; under “CATAAATCAGCCATAACACACATACCTATATACATA [CACACA_site6324]”, 7.75 ± 0.57.

Regarding “TTGTGTAAATGTTAAGTGCATTTGGTAAAATATAAA [GTGCAC_site9699]”, the “gcPBM binding intensity (ln)” value amounted to 9.51 ± 0.11.

On to “TTTTTTAAAATATGGACACACATATATATATATGTA [CACACA_site2784]”, for which the “gcPBM binding intensity (ln)” value came out at 7.67 ± 0.3. “CATATAAAAATGTGCACACACACACCGATATATATT [CACACA_site4940]”: the “gcPBM binding intensity (ln)” value is 9.59 ± 0.17.

Take “TATATTATATATATGTGTACATATAAATGTAACAAA [XGTACX_site5025]”: the “gcPBM binding intensity (ln)” value worked out at 7.67 ± 0.34. As for “AAAAAAAAAAAAAATTGTACATTAAATTAAAAGAAA [XGTACX_site8708]”, the “gcPBM binding intensity (ln)” value worked out at 7.88 ± 0.28. In the case of “GATATAGATATTAATTGTACATATTATTTATTGTTA [XGTACX_site846]”, the “gcPBM binding intensity (ln)” value is 7.62 ± 0.36.

For “TTTTAGCTATTTTAATATAATGAAGCAAAAAATAAA [TGCATGCA_negctrl_site576]”, the “gcPBM binding intensity (ln)” value turned out to be 7.82 ± 0.085. Regarding “TAAGAAATAAATAGTACACACATAGACACCCACCCA [CACACA_site8429]”, the “gcPBM binding intensity (ln)” value came out at 8.65 ± 0.54.

Turning to TCAATTTGGAACGGTATGCACTAATTTTATATTTTT, the “gcPBM binding intensity (ln)” value worked out at 9.02 ± 0.19. Under “TTTTTTTTTTTCGGGGGTACTAATATATTATTAATA [XGTACX_site7809]” stands 10.8 ± 0.47. For “ACAAATTGTTAAAGGTGTACAATACATATATAAGAA [XGTACX_site4906]”, the “gcPBM binding intensity (ln)” value was found to be 8.46 ± 0.56. As to “ACAAAGTAAAATAATGCATGTAGGTATACATAATTA [TGCATGCA_site607]”, the “gcPBM binding intensity (ln)” value was 7.71 ± 0.81.

In the case of “TTTTATTGTTTTTTTTTTTTTTCTTTTTTTTTTTTT [CACACA_negctrl_site1094]”, the “gcPBM binding intensity (ln)” value turned out to be 7.91 ± 0.46. As to “ATAAAATATAAAAACGCACACAATTATAAGGGTGTA [CACACA_site177]”, the “gcPBM binding intensity (ln)” value is 7.95 ± 0.35. Under “AGTACATTTTTTTTAATAGGAAAAAAAATATTTATT [TGCATGCA_negctrl_site575]” stands 7.66 ± 0.57. Then “ACATAATTATTATGCACACATATTTTTATGTATTTA [CACACA_site698]”, with 10.3 ± 0.48.
